rCAG RNA binder: binders of r(CAG) RNA repeats, primary screen, biochemical, fluorescence. inhibition, % at 3 µM. 370,000 tested, 1.3% active. r(CAG) RNA repeat, TO-PRO-1 dye displacement fluorescence;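 active = inhibition above the plate cutoff, the mean of all test compounds on that plate plus 3 SD, cut at about 35% in these data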;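 note: 0% = DMSO alone and 100% = 100 µM mitoxantrone as full dye displacement; higher means more dye released from RNA so lower well fluorescence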
GRIN3A LBD mod: binders of NR3A ligand-binding domain, primary screen, biophysical, differential scanning fluorimetry, uHTS | 340,000 tested, 2.5% active | NR3A LBD differential scanning fluorimetry, Tm shift; 0% = protein alone, 100% = glycine-bound protein | Tm shift relative to glycine control, % at 25 µM | Glutamate receptor ionotropic, NMDA 3A (GRIN3A) ligand-binding domain;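 active = melting temperature shift of at least 10% of the positive control shift, at one fixed dose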
MPTP inh: mitochondrial permeability transition pore inhibitors, primary screen, biochemical, isolated mouse mitochondria, absorbance; inhibition, % at 10 µM; Ca2+ swelling absorbance, 30 min; 360,000 tested, 1.4% active; AID 602449, 2012;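 active = inhibition of 50% or more, scaled per plate between neutral and stimulator controls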;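 note: 0% = DMSO wells given calcium and 100% = 1 mM EGTA wells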
Myeloid diff MLP: induction of myeloid progenitor differentiation, primary screen, cell-based, flow cytometry, MLPCN library; ER-HoxA9 myeloid progenitors, lysozyme-GFP differentiation; 360,000 tested, 1% active; calls only at 10 µM;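 active = normalized GFP-positive differentiation at or above the plate's own cutoff, the solvent-only control mean plus 3 SD; inconclusive = no clear call, values can overlap the other calls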;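 note: cells exposed to compound for four days before flow analysis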
FAS-TE inh: FAS thioesterase domain inhibitors, primary screen, biochemical, fluorescence intensity, uHTS; AID 602261, 2012; Fatty acid synthase (Homo sapiens), P49327; recombinant FAS-TE, OMFH fluorogenic substrate, fluorescence endpoint; 360,000 tested, 0.67% active; inhibition, % at 15 µM;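 active = compounds whose normalised, plate-corrected inhibition of enzyme fluorescence in the single-dose primary screen is 50% or more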;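 note: 0% = DMSO with enzyme and 100% = substrate without enzyme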
Target sequence (P49327 whole entry, looked up, the tested form may be a part): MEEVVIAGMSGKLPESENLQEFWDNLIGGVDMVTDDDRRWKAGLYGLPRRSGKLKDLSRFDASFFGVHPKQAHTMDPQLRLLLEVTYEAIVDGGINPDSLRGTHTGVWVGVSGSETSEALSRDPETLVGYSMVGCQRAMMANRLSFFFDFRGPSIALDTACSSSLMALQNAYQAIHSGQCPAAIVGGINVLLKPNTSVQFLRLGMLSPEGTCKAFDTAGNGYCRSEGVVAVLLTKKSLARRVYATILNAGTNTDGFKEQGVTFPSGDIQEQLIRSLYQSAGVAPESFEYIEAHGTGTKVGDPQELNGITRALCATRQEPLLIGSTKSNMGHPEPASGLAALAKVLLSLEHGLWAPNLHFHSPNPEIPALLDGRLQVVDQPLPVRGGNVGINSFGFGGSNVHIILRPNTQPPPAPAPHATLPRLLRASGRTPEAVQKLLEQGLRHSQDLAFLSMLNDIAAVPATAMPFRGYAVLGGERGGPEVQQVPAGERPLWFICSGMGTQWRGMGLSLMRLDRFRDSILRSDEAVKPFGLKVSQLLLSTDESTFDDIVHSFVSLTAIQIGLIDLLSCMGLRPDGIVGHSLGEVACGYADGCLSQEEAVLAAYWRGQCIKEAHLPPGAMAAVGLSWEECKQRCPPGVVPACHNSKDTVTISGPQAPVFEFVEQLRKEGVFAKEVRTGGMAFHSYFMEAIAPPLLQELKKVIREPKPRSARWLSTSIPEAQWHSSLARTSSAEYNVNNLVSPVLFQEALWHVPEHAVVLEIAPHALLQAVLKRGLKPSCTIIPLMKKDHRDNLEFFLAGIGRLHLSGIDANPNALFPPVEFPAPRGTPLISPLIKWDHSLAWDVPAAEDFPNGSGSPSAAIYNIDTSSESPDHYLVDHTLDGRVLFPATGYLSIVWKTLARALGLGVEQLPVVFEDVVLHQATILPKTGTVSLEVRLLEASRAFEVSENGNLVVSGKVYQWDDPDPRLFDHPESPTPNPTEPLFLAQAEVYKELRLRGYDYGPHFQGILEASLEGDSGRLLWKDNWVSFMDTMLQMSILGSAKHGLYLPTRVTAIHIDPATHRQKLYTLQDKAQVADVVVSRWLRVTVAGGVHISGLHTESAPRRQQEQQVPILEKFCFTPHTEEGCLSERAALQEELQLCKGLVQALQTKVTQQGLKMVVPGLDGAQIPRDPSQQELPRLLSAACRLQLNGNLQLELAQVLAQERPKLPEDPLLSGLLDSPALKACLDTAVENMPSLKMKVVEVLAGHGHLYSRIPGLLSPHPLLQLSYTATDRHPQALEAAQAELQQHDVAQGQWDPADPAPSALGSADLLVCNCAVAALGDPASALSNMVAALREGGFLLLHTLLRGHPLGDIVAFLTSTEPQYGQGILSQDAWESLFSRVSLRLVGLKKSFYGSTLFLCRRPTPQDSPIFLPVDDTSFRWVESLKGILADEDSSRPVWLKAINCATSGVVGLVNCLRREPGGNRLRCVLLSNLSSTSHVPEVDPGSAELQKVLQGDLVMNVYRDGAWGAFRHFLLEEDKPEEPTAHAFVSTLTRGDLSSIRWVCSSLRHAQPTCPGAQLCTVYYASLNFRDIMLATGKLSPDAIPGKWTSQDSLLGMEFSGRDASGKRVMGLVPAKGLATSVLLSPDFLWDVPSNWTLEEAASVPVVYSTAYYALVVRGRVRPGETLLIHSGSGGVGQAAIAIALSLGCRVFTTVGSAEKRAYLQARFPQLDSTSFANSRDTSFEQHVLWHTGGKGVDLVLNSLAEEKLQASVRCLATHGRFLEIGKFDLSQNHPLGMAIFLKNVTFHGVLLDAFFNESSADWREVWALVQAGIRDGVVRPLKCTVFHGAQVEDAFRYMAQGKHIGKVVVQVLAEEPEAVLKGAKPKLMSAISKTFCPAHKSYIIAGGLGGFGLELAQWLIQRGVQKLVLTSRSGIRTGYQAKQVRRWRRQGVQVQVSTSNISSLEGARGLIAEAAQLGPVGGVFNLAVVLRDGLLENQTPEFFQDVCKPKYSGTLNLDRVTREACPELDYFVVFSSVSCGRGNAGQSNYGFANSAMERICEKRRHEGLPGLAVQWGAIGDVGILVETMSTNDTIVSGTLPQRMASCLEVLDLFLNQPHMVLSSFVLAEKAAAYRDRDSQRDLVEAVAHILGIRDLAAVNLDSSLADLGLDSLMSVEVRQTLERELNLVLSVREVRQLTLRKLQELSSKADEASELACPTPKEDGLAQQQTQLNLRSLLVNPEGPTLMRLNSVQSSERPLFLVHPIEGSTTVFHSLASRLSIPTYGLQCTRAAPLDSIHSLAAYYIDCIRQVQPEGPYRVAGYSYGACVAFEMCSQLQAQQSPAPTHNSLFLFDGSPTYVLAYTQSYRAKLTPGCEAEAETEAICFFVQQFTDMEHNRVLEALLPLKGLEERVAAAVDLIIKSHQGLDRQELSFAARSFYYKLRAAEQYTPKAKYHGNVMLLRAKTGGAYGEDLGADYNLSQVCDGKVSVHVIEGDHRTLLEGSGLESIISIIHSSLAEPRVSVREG
The depositor's hits bear a star; i = inactive; ? = inconclusive; · = no result given; + = active, no number. Hits are enriched below; roughly 5.7% of the tested compounds scored in any of these assays.

SMILES	rCAG RNA binder	GRIN3A LBD mod	MPTP inh	Myeloid diff MLP	FAS-TE inh
COc1cccc(CNC(=O)[C@H]2CCCN2C(=O)[C@H]2CCCN2C(=O)c2c(F)cccc2F)c1	-1	·	·	·	·
CCOc1cc(/C=N/NS(=O)(=O)c2ccccc2)ccc1OS(=O)(=O)c1ccc(C)cc1	32	20*	4	i	24
CC(C)NC(=O)CC(c1ccccc1)c1cc(Br)ccc1O (stereo not given)	·	-3	-2	i	5
O=C(c1ccc(F)cc1)c1cnc(Nc2ccccc2)s1	4	-2	0	i	2
C[C@@H]1CCCCO[C@@H](CN(C)C(=O)c2ccncc2)[C@@H](C)CN([C@H](C)CO)C(=O)c2cc(N(C)C)ccc2O1	4	·	-1	i	-5
Nc1[nH]c(C(=O)c2ccc(Br)cc2)c(-c2ccc(Cl)cc2)c1C(=O)NCCc1c[nH]c2ccccc12	6	·	·	·	·
COc1cc(/C=C2/SC(=Nc3ccc(O)cc3)NC2=O)ccc1O	-2	27*	3	i	-7
O=C(C1CCCN(S(=O)(=O)c2ccc(F)cc2)C1)N1CCOCC1 (stereo not given)	4	26*	-1	i	-3
CC(C)[C@H](NC(=O)c1ccco1)C(=O)OCC(=O)c1ccc2c(c1)NC(=O)CO2	1	11*	4	i	-3
Cc1ccc2nc(CSc3nc(C)cc(C)c3C#N)[nH]c2c1	20	-15	3	i	78*
O=C(CNC(=O)Cc1ccccc1)NCC(=O)OCC(=O)c1cccc2ccccc12	4	12*	1	i	-5
COC(=O)[C@]12C[C@H](CC(=O)NCCCCc3ccccc3)C(=O)N(Cc3ccccc3)C1=C[C@H](COCc1ccccc1)O[C@@H]2C	9	·	·	·	·
COc1cc(Cl)c(C)cc1NC(=O)CSC1=NCCS1	7	20*	0	i	23
O=C(COC(=O)/C=C/c1cccc(Cl)c1)NCCC1=CCCCC1	-1	17*	11	i	4
Cc1ccccc1N(C)C(=O)Cn1nnc(-c2ccccc2F)n1	2	·	·	·	·
Cc1ccc(S(=O)(=O)N2CCN(C(=O)CN3C(=O)c4ccc([N+](=O)[O-])cc4C3=O)CC2)c(C)c1	-2	0	3	i	13
O=C(N/N=C/c1cccc([N+](=O)[O-])c1)c1c[nH]c2ccccc12	5	27*	3	i	35
CN(CCCC(=O)NCc1ccco1)S(=O)(=O)c1ccccc1	0	1	0	+	-4
CCCCn1c(N)c(N(CCOC)C(=O)c2cc(S(=O)(=O)N3CCCCC3)ccc2Cl)c(=O)[nH]c1=O	0	20*	0	i	-3
COc1ccc(-c2nn(-c3ccccc3)cc2/C=N/O)cc1	2	-1	0	i	0
Cc1ccccc1NC(=O)OC1CC2CC1[C@H]1CCCCN1[C@H]2Cc1ccccc1 (stereo not given in full)	3	·	·	·	·
FC(F)(F)c1ccccc1CN1CCCc2nc(-c3ccc(Br)cc3)ccc21	7	·	·	·	·
CCOC(=O)Cc1csc(NC(=O)CC)n1	0	-2	-1	i	-10
Oc1ccccc1Nc1nc(NCc2ccco2)c2ccccc2n1	10	24*	27	i	15
COc1ccc(-c2ccc3c(N)c(C(=O)c4cccc(OC)c4)sc3n2)cc1	31	17*	2	i	10
SMILES	rCAG RNA binder	GRIN3A LBD mod	MPTP inh	Myeloid diff MLP	FAS-TE inh
O=C(CN1C(=O)/C(=C/c2ccccc2)SC1=S)NNC(=O)c1ccccc1O	9	10*	-1	i	13
C=CCN=C1S/C(=C\N(C)C)C(=O)N1S(=O)(=O)c1ccc(C)cc1	3	12*	-2	i	11
O=C1N/C(=N/Nc2ccccc2)S/C1=C\c1ccccc1	34	10*	1	i	1
O=C(CSc1ncn(-c2ccccc2)n1)Nc1ccc2c(c1)OCO2	1	13*	2	i	-2
Cn1c(SCC(=O)N2CCN(c3ccccc3)CC2)nnc1-c1ccncc1	-4	11*	-2	i	-11
Cc1ccc(-c2csc(NC(=O)CCNC(=O)c3ccc(Cl)cc3)n2)cc1	1	1	1	i	-1
Cc1cc(Br)ccc1SCC(=O)OCC(=O)c1c(N)n(C)c(=O)n(C)c1=O	-3	0	0	+	5
CCCCNC(=O)CCn1c(=O)c2ccccc2n(Cc2ccc(Cl)cc2)c1=O	-3	-3	0	i	-6
O=C(N[C@H](C(=O)N1CCC[C@H]1C(=O)NCc1ccccc1)c1ccccc1)C1CCCC1	0	·	·	·	·
CCCN=CC1=C(O)CC(c2ccccc2)CC1=O (stereo not given)	-1	391*	0	i	-4
Cc1ccc(-c2csc(NC(=O)c3ccc(C)o3)n2)cc1	4	-26	1	i	25
O=C(CCn1c(=O)c2cccn2c2cccnc21)NCc1cccc(Cl)c1	3	10*	-2	i	15
COc1cccc(/C=N/NC(=O)c2cc3cc([N+](=O)[O-])ccc3s2)c1O	15	12*	8	?	9
COC(=O)C1=C(C)N(C)C(=NCc2ccc(OC)cc2)NC1c1cccc(C(F)(F)F)c1 (stereo not given)	9	·	·	·	·
CN(C)CCN(C(=O)c1ccc(C(=O)c2ccccc2)cc1)c1nc2cc3c(cc2s1)OCO3	-1	11*	2	i	29
CCN(CC)c1ccc(C(=O)O)cc1	-3	0	1	i	-7
COC(=O)c1ccc(NC(=O)Cn2c(-c3nonc3N)nc3ccccc32)cc1	4	-1	-1	i	-6
CCOC(=O)[C@H]1[C@H]2COc3ccccc3[C@@H]2N2C(=O)CNC(=O)[C@@]12C	0	1	1	+	-13
O=C(Cn1c(=O)c2cccn2c2ccc(F)cc21)NCCCN1CCN(c2ccccc2F)CC1	-10	13*	0	i	-11
FC(F)(F)c1cc(Cl)c2nc(-c3cccc(Cl)c3)c(Cc3cccc(Cl)c3)n2c1	7	·	4	i	18
O=c1oc2cc(O)ccc2s1	0	2	0	i	-3
C/C(=N/Nc1cc(-c2ccccc2)nc(-c2ccccc2)n1)c1ccc(O)cc1	17	34*	8	i	30
Cn1cnnc1SCC(=O)NC1CCCN(Cc2ccccc2F)C1 (stereo not given)	-2	-6	1	i	-4

Screening results: PubChem BioAssay, several laboratories
